This is an account of results in article PMC7862700, “An all-to-all approach to the identification of sequence-specific readers for epigenetic DNA modifications on cytosine”.

What all share (experiment): DAPPL (digital affinity profiling via proximity ligation, sequencing); 10 mM Tris-HCl pH 7.5, 50 mM NaCl, 1 mM DTT, 4% glycerol, room temperature, 30 min; GST-TFs on glutathione beads, 16-mer random dsDNA library, 0.1% formaldehyde crosslink after washing; high values mean tight binding
The target in one test is T1, FLI1 (Homo sapiens, UniProt Q01543 1-452).
T1 sequence: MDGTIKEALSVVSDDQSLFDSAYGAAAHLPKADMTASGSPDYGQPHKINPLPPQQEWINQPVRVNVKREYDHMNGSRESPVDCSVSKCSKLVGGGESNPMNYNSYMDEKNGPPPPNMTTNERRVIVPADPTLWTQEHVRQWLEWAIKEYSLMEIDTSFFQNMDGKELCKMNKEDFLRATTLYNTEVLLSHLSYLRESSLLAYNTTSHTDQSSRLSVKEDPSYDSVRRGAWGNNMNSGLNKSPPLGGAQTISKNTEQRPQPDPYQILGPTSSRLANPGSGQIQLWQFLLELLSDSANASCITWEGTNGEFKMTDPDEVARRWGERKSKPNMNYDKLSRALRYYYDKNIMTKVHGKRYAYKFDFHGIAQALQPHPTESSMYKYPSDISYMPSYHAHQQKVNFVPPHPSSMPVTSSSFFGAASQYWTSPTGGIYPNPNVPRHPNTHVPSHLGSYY
To be noted: protein: recombinant; tags: N-terminal GST; dsDNA, one strand shown. An outline of the steps:
(§1)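 Binding signal is given per hexamer as its read frequency for a factor divided by its frequency in the tag-only sample. GST-fused human transcription factors were expressed in yeast, captured on glutathione beads, barcoded with DNA and pooled with that sample, then incubated with 200 nmole of a 16-mer random double-stranded DNA library in Tris/NaCl/DTT/glycerol buffer for 30 min at room temperature. The pools were then washed, crosslinked, proximity-ligated, amplified by PCR and sequenced on an Illumina NextSeq500.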

The target of a further test is T2, ELK1 (Homo sapiens, UniProt P19419 1-428).
T2 sequence: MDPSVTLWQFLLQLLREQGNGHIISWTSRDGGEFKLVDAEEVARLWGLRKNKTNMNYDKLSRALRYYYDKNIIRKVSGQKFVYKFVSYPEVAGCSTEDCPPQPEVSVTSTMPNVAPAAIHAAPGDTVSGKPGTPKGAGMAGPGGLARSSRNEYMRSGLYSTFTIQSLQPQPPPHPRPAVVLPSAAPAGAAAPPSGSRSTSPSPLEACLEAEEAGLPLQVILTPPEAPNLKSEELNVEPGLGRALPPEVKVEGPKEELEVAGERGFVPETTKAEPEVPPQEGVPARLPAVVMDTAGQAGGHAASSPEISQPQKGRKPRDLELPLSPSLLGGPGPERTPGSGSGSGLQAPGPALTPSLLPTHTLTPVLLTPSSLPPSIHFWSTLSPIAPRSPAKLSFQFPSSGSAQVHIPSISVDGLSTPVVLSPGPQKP
To be noted: protein: recombinant; tags: N-terminal GST; dsDNA, one strand shown. The gist of the method: as §1

For the next test, the target named is T3, GABPA (Homo sapiens, UniProt Q06546 1-454).
T3 sequence: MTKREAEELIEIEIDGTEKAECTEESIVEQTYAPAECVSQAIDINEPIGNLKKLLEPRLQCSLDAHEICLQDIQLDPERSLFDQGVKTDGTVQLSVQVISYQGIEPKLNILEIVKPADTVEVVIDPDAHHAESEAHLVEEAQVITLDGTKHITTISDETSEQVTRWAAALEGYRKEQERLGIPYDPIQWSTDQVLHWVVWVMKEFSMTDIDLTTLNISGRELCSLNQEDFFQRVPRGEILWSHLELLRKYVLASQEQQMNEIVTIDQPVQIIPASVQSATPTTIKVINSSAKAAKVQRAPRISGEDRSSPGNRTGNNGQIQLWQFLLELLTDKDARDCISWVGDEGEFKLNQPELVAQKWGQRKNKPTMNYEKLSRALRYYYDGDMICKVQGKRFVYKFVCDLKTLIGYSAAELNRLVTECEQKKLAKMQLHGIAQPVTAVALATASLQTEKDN
To be noted: protein: recombinant; tags: N-terminal GST; dsDNA, one strand shown. The gist of the method: as §1

The target of the next test is ELF1 (Homo sapiens, UniProt P32519 1-619). To be noted: protein: recombinant; tags: N-terminal GST; dsDNA, one strand shown. An outline of the steps: as §1
ELF1, sequence (P32519 whole entry): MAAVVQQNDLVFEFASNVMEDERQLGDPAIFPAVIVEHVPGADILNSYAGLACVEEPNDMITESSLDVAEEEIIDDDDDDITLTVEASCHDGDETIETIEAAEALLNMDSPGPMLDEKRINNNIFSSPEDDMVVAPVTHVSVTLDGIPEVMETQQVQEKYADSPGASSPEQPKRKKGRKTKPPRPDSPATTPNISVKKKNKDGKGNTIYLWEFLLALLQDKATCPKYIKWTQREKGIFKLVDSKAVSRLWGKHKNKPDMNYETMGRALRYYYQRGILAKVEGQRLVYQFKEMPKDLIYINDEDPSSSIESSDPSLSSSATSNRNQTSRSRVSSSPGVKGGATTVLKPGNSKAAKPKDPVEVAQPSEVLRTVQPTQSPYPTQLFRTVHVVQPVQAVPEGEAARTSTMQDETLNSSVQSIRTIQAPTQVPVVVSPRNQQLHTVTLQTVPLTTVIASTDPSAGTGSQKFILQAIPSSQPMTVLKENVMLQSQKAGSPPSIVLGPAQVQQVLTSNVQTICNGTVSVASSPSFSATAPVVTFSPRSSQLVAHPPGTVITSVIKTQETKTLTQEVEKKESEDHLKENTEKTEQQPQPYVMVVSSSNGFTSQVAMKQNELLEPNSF
The target of another test is T4, EHF (Homo sapiens, UniProt Q9NZC4 1-300).
T4 sequence: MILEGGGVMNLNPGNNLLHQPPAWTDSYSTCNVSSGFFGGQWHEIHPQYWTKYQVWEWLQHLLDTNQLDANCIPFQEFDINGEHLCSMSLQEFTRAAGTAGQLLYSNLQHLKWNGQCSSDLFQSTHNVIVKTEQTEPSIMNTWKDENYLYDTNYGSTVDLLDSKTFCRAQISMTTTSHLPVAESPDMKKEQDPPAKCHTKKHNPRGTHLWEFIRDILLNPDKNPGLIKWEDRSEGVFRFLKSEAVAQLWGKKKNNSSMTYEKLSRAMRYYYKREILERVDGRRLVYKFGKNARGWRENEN
To be noted: protein: recombinant; tags: N-terminal GST; dsDNA, one strand shown. The gist of the method:
as §1

The target in the next test is SPI1 (Homo sapiens, UniProt P17947 1-270). To be noted: protein: recombinant; tags: N-terminal GST; dsDNA, one strand shown. An outline of the steps:
as §1

The next test deals with SPIB (Homo sapiens, UniProt Q01892 1-262). Particulars: protein: recombinant; tags: N-terminal GST; dsDNA, one strand shown. An outline of the steps:
as §1

For a further test, the target named is T5, ELK3 (Homo sapiens, UniProt P41970 1-407).
T5 sequence: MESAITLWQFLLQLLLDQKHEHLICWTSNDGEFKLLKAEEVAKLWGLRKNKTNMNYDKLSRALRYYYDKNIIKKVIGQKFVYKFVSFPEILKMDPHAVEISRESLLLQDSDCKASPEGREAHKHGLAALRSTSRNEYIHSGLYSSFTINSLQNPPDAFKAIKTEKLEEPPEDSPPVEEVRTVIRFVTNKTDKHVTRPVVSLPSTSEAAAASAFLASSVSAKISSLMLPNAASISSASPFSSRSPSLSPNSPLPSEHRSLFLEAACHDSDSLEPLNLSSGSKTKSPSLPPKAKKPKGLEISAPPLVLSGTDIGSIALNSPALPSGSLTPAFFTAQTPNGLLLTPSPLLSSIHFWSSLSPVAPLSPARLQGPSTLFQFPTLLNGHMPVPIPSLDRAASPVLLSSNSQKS
Particulars: protein: recombinant; tags: N-terminal GST; dsDNA, one strand shown. The gist of the method:
as §1

In the next test the target is ETV5 (Homo sapiens, UniProt P41161 1-510). To be noted: protein: recombinant; tags: N-terminal GST; dsDNA, one strand shown. An outline of the steps:
as §1

A further test deals with HSF1 (Homo sapiens, UniProt Q00613 1-529). To be noted: protein: recombinant; tags: N-terminal GST; chain copies: 3; dsDNA, one strand shown. The gist of the method: as §1
HSF1, sequence (Q00613 whole entry): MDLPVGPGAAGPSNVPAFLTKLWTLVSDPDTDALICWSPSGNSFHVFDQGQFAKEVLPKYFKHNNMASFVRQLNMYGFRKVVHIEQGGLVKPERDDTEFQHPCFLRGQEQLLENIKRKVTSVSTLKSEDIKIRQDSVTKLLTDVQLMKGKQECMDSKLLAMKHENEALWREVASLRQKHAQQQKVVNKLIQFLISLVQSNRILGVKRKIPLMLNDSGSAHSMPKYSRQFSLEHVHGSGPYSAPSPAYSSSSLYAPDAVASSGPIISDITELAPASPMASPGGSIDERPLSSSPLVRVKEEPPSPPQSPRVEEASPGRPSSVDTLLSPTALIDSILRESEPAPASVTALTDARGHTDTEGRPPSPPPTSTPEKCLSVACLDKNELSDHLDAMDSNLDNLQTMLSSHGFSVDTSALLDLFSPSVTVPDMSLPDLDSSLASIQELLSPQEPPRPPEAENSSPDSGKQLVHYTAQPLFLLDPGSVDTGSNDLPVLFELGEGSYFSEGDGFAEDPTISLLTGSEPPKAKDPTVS
In a further test the target is ELF4 (Homo sapiens, UniProt Q99607 1-663). Particulars: protein: recombinant; tags: N-terminal GST; dsDNA, one strand shown. An outline of the steps:
as §1

For a further test, the target named is T6, ELK4 (Homo sapiens, UniProt P28324-2 1-405).
T6 sequence: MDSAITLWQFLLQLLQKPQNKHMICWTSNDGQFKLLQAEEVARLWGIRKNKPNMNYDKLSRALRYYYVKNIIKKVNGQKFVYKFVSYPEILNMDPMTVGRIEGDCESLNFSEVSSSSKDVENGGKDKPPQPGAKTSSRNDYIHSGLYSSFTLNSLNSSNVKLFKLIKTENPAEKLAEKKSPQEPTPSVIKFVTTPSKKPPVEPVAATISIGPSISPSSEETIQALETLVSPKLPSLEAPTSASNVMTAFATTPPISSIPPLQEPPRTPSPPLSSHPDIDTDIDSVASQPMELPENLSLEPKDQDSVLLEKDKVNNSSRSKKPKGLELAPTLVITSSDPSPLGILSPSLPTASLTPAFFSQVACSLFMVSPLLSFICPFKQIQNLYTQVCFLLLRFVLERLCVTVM
To be noted: protein: recombinant; tags: N-terminal GST; dsDNA, one strand shown. The gist of the method: as §1

In another test the target is T7, ETV2 (Homo sapiens, UniProt O00321 1-342).
T7 sequence: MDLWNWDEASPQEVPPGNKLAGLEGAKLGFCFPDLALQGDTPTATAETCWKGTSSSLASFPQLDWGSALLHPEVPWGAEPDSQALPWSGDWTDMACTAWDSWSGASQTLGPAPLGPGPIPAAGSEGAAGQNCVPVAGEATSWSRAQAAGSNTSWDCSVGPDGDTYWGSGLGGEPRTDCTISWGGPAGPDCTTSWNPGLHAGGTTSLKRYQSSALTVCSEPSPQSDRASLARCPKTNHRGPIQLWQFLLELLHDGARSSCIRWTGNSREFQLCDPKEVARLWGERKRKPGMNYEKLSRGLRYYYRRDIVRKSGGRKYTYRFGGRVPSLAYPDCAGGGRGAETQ
To be noted: protein: recombinant; tags: N-terminal GST; dsDNA, one strand shown. The gist of the method: as §1

The next test addresses T8, ELF3 (Homo sapiens, UniProt P78545 1-371).
T8 sequence: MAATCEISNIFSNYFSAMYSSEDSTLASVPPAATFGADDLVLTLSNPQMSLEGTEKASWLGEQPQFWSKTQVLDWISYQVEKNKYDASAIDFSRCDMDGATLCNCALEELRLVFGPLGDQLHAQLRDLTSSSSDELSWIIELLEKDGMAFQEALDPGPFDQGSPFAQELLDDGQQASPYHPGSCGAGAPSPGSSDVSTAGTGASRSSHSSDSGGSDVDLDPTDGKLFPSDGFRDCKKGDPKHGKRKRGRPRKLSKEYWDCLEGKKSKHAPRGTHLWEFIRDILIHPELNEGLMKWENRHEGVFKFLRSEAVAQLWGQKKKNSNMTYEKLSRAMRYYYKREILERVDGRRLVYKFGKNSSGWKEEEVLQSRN
Particulars: protein: recombinant; tags: N-terminal GST; dsDNA, one strand shown. An outline of the steps:
as §1

The next test concerns the target ETV1 (Homo sapiens, UniProt P50549 1-477). To be noted: protein: recombinant; tags: N-terminal GST; dsDNA, one strand shown. The gist of the method:
as §1

ETV5, sequence (P41161 whole entry): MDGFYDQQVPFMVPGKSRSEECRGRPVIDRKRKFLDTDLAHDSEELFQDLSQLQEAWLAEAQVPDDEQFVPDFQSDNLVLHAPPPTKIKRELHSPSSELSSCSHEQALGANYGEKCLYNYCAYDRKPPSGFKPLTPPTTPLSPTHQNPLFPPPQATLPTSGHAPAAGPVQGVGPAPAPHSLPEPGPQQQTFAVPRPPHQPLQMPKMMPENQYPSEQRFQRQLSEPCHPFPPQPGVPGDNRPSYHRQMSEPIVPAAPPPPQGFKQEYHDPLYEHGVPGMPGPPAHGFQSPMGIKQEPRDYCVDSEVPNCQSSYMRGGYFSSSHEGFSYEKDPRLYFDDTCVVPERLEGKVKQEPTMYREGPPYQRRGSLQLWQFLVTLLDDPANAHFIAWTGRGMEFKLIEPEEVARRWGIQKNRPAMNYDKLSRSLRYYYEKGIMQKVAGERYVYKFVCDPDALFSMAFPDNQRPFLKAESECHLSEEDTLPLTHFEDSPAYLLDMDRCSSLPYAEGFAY
ETV1, sequence (P50549 whole entry): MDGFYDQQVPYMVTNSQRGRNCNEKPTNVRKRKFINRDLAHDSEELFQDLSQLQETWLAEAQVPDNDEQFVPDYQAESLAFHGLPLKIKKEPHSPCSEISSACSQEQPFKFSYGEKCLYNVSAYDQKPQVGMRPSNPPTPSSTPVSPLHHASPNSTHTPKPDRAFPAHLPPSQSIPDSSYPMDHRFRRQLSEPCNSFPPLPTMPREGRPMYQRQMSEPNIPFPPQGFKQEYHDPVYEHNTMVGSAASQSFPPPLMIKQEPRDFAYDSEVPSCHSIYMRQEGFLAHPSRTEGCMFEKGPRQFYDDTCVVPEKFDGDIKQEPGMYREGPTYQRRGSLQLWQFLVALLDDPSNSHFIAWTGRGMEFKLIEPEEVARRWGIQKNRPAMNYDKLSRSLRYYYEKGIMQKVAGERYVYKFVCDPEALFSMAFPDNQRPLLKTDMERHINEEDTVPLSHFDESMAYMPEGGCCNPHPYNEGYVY
SPIB, sequence (Q01892 whole entry): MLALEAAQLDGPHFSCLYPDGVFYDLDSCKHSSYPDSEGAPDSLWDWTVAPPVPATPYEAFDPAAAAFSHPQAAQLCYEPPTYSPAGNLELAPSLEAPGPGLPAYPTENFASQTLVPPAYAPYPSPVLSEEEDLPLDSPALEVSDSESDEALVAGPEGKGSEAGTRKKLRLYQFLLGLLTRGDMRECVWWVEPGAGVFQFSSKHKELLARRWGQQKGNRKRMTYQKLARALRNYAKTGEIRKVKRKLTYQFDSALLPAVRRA
ELF4, sequence (Q99607 whole entry): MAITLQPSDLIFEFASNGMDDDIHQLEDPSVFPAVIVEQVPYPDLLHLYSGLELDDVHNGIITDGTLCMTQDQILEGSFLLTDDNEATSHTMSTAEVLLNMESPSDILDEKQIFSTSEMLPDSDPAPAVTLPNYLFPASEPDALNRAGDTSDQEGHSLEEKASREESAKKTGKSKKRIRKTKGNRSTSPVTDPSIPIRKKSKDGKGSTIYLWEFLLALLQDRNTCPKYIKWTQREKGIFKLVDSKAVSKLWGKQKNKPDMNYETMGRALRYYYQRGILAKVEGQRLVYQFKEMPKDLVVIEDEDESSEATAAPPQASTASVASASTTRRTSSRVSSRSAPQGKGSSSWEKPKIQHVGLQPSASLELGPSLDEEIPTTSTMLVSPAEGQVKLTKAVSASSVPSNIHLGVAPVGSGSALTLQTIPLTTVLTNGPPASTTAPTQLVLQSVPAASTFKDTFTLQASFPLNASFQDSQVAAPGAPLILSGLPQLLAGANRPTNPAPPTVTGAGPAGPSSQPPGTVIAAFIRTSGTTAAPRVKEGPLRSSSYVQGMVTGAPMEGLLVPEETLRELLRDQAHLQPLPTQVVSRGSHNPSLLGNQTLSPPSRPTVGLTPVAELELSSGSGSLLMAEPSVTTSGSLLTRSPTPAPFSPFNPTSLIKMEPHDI

On to CGAGTT, for which the binding signal in the test with FLI1 was 1.16 fold enrichment (6-mer frequency, TF over GST control); with ELK1, 1.1 fold enrichment (6-mer frequency, TF over GST control); with GABPA, 1.02 fold enrichment (6-mer frequency, TF over GST control); in the test with ELF1, 1.16 fold enrichment (6-mer frequency, TF over GST control); with EHF, 1.04 fold enrichment (6-mer frequency, TF over GST control); in the test with SPI1, 1.09 fold enrichment (6-mer frequency, TF over GST control). Also, the binding signal was 1.07 fold enrichment (6-mer frequency, TF over GST control) with SPIB; 1.14 fold enrichment (6-mer frequency, TF over GST control) with ELK3; 1.1 fold enrichment (6-mer frequency, TF over GST control) with ETV5; 1.07 fold enrichment (6-mer frequency, TF over GST control) with HSF1; 1.06 fold enrichment (6-mer frequency, TF over GST control) with ELF4; 1.1 fold enrichment (6-mer frequency, TF over GST control) with ELK4. The binding signal was 1.11 fold enrichment (6-mer frequency, TF over GST control) with ETV2; 1.16 fold enrichment (6-mer frequency, TF over GST control) with ELF3; 1.04 fold enrichment (6-mer frequency, TF over GST control) with ETV1.
